Experimental findings from PubChem BioAssay (EPA / NIEHS) are described below.

Results filed as inconclusive are left out. Activity calls are given as the source filed them. How the source made its calls: active means hit-call score of the fitted dose curve at least 0.9, where 1 is the maximum; inconclusive means response in the unintended direction; inactive means score below 0.9. Where a SMILES comes first, the peptide text is derived from it. Bridges are numbered along the chain shown (N, C = ends). [ ]: non-standard residue; d: D form. hArg = N=C(N)NCCCC[C@H](N)C(=O)O; Mpa = O=C(O)CCS

Sequence of Cellular tumor antigen p53 (Homo sapiens) (P04637 whole entry, looked up): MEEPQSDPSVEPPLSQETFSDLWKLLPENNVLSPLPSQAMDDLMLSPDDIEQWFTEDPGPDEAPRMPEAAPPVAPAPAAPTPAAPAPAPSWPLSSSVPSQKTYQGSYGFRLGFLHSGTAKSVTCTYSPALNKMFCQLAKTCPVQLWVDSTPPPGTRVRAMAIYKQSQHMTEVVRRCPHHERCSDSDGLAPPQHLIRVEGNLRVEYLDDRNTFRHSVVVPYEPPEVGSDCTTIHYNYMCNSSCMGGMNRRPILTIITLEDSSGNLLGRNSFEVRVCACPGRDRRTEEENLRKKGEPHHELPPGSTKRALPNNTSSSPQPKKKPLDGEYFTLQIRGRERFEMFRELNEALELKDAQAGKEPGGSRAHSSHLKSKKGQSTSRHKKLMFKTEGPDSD

The assay addresses Cellular tumor antigen p53 (Homo sapiens) (UniProt P04637). As to the kind of experiment: TOX21_p53_BLA_p3_ratio: Tox21 HCT-116 p53 Agonism Beta-lactamase Assay, Ratio, Phase 3 (AID 2283596). Put shortly:
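HCT116 p53-bla cells (4000/well) given compound in DMSO (217-fold dilution) after 5 h, incubated 16 h at 37C. CCF4-AM substrate 2 h at room temperature; 460/530 nm emission ratio, gain fitted against DMSO.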
For the molecule `C=CC(=O)OCCOCCOC(=O)C=C`, the outcome was inactive. Same read-out and setting: with `C1=C\CC/C=C\CC/1` the entry was “inactive”; with `O=C(COCCOCCOCC(=O)Nc1c(I)cc(I)c(C(=O)O)c1I)Nc1c(I)cc(I)c(C(=O)O)c1I`, “inactive”.

For the molecule `O=Nc1ccc(NO)cc1`, the result was inactive. Turning to `CC(C)NCC(O)COc1ccccc1-n1cccc1` (stereo not drawn), the outcome was inactive. Same read-out and setting: with `CC(Oc1ccccc1)C(=O)N[C@@H]1C(=O)N2[C@@H]1SC(C)(C)[C@@H]2C(=O)O` (stereo partly drawn) the entry was “inactive”; with `CN1[C@@H]2CC[C@H]1CC(OC(=O)c1c[nH]c3ccccc13)C2` (stereo partly drawn), “inactive”. Same read-out and setting: the entry for `C[C@@H](O)C(=O)O` is “inactive”. For the molecule `O=C1C(CCS(=O)c2ccccc2)C(=O)N(c2ccccc2)N1c1ccccc1` (stereo not drawn), the result was inactive. On the same count and under the same terms, the entry for `NC(=O)[C@@H]1CSSCCC(=O)N[C@@H](CCCCN=C(N)N)C(=O)NCC(=O)N[C@@H](CC(=O)O)C(=O)N[C@H](Cc2c[nH]c3ccccc23)C(=O)N2CCC[C@H]2C(=O)N1` ([Mpa][hArg]GD[dW]PC-NH2; disulfide 1-7) is “inactive”; for `O=C(O)Cc1csc(-c2ccc(Cl)cc2)n1` it is “inactive”. Same read-out and setting: with `C[C@H](O)C(=O)Nc1c(I)c(C(=O)NC(CO)CO)c(I)c(C(=O)NC(CO)CO)c1I` the entry was “inactive”; with `CC(=NCc1ccccc1)c1ccccc1O`, “inactive”; with `COc1ccc(NS(=O)(=O)c2ccc(N)cc2)nn1`, “inactive”. The same measure, in the same setting: with `Cc1ccc(C(=O)c2ccc(CC(=O)O)n2C)cc1` the entry was “inactive”; with `Nc1ccc(Cl)cc1[N+](=O)[O-]`, “inactive”; with `CC(=O)N[C@@H](CC(=O)N[C@@H](CCC(=O)O)C(=O)O)C(=O)O`, “inactive”.

For the molecule `c1ccc2c(c1)ccc1c3ccccc3ccc21`, the outcome was inactive.

On to `NC[C@H]1O[C@H](O[C@H]2[C@H](O)[C@@H](O[C@H]3O[C@H](CO)[C@@H](O)[C@H](N)[C@H]3O)[C@H](N)C[C@@H]2N)[C@H](N)[C@@H](O)[C@@H]1O`, for which the outcome was inactive. On the same count and under the same terms, the entry for `CCOc1ccc2ccccc2c1C(=O)N[C@@H]1C(=O)N2[C@@H]1SC(C)(C)[C@@H]2C(=O)O` is “inactive”; for `OCC(O)CN1CCN(c2ccccc2)CC1` (stereo not drawn) it is “inactive”.

Take `CCNC(=O)NCCCOc1cccc(CN2CCCCC2)c1`: the outcome was inactive. As to `OCCCCCCCl`, the result was inactive. On the same count and under the same terms, with `COc1ccc(CCC(=O)c2c(O)cc(O[C@@H]3O[C@H](CO)[C@@H](O)[C@H](O)[C@H]3O[C@@H]3O[C@@H](C)[C@H](O)[C@@H](O)[C@H]3O)cc2O)cc1O` the entry was “inactive”. With `Clc1ccc2nsnc2c1NC1=NCCN1`, the outcome was inactive. The same measure, in the same setting: the entry for `CC(C)C[C@@H](N)C(=O)O` is “inactive”. Still for that read-out and setting: with `O=P(O)(O)OP(=O)(O)OP(=O)(O)O` the entry was “inactive”; with `OCC1(CO)COC(C(Cl)(Cl)Cl)OC1`, “inactive”. Still for that read-out and setting: with `OCC(F)(F)F` the entry was “inactive”; with `Cn1cnc2ncnc(N)c21`, “inactive”; with `C[C@H]1[C@H](NC(=O)C(=NOC(C)(C)C(=O)O)c2csc(N)n2)C(=O)N1S(=O)(=O)O`, “inactive”. The term AC50 denotes the concentration giving half of the maximal activity seen. Turning to `C=CCSSSCC=C`, the AC50 was 8.68 µM (active). For `CCOc1cc(N)c(Cl)cc1C(=O)NCC1CN(Cc2ccc(F)cc2)CCO1` (stereo not drawn), the outcome was inactive. For `NNc1nnc(Cc2ccncc2)c2ccccc12`, the result was inactive. The same measure, in the same setting: with `CC(C)C[C@H](NC(=O)[C@@H](Cc1c[nH]c2ccccc12)NC(=O)[C@H](Cc1ccc(O)cc1)NC(=O)[C@H](CO)NC(=O)[C@H](Cc1c[nH]c2ccccc12)NC(=O)[C@H](Cc1cnc[nH]1)NC(=O)[C@@H]1CCC(=O)N1)C(=O)N[C@@H](CCCN=C(N)N)C(=O)N1CCC[C@@H]1C(=O)NCC(N)=O` the entry was “inactive”; with `CC(C)(C)c1ccc(C=O)cc1`, “inactive”. For the molecule `CN(C)CC/C=C1\c2ccccc2COc2ccccc21`, the result was inactive. For the molecule `ClC/C=C\CCl`, the result was inactive.
